Here are results for 8 molecules from PubChem BioAssay (Tox21).

Unmarked numbers belong to inactive results. Results filed as inconclusive are left out. Activity calls are given as the source filed them. Unless noted, calls follow the shape of the dose curve; as a rule, active = well fitted curve in the direction sought with a large enough effect in the repeat runs; inconclusive = weak or mixed curves; inactive = no such curve, though single readings can be large; an effect the other way counts as inactive or inconclusive.

Experiment [1] is described as follows: qHTS assay for small molecule agonists of the p53 signaling pathway (AID 651631; calls by dose curve; also: nearly all actives have a fitted effect of over 15% in size). The method in brief:
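Stably transfected HCT-116 cells (beta-lactamase behind p53 response elements) get compounds after a 5 h settling period; 16 h later at 37 °C, FRET substrate is loaded and fluorescence read after 2 h.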
On the technique in general: qHTS replaces the single test concentration by a dilution series.

The nature of experiment [2]: qHTS assay for small molecule agonists of the p53 signaling pathway - cell viability (AID 651633; calls by dose curve;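 also: p53RE-bla HCT reporter cells with a stable beta-lactamase p53 reporter; series mostly up to about 83 µM; nearly all actives have a fitted effect of over 30% in size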). The method in brief: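 p53RE-bla cells, seeded at 4,000 per well and rested 5 h at 37 C/5% CO2, received compounds in DMSO for 16 h at 37 C. CellTiter-Glo was then added, and luminescence was read after 30 min at room temperature to gauge cytotoxicity.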
Experiment [3] in a line: qHTS assay to test for compound auto fluorescence at 535 nm (green) in HEK293 cells (AID 720680).
Experiment [4] in a line: qHTS assay to test for compound auto fluorescence at 590 nm (red) in HepG2 cell free culture (AID 720684). The method in brief: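 Ex 540 / Em 590 nm read of compound in cell-free MEM (10% FBS). Rose Bengal sodium reference.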
For experiment [5], the target named is Glucocorticoid receptor (Homo sapiens) (UniProt P04150). The experiment can be described thus: qHTS assay to identify small molecule agonists of the glucocorticoid receptor (GR) signaling pathway (AID 720691; active = well fitted activation curve with a large enough effect in the signal ratio in the repeat runs, not every such curve was filed as active; the % refers to the signal ratio). The method in brief: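 Compounds in DMSO, alongside positive controls, were added to GR-bla HeLa reporter cells and incubated 18 h at 37 C; GRE-driven beta-lactamase was detected by fluorescence after 2 h with FRET substrate at room temperature.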
Chain of Glucocorticoid receptor (Homo sapiens) (P04150 whole entry, looked up): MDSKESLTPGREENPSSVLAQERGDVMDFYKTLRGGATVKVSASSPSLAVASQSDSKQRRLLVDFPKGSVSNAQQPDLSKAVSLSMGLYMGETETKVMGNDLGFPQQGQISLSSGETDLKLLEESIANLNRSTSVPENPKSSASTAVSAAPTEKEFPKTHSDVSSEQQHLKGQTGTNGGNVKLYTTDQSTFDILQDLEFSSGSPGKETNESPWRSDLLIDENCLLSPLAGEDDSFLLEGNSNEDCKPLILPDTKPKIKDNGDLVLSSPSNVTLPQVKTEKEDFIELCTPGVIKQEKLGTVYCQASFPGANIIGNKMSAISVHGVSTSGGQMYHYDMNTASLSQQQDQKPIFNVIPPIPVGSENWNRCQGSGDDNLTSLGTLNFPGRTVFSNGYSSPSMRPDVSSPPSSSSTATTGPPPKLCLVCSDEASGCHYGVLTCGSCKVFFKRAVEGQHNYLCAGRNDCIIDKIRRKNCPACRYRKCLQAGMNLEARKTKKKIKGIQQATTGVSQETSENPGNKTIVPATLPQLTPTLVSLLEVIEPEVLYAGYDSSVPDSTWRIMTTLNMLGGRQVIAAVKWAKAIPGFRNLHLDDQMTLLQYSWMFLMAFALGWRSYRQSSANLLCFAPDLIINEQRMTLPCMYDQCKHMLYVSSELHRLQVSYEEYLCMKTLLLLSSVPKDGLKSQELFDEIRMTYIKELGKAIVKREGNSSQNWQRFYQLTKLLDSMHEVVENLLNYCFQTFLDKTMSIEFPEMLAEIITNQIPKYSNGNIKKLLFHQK

The nature of experiment [6]: qHTS assay for identifying genotoxic compounds that show differential cytotoxicity against isogenic chicken DT40 cell lines with known DNA damage response pathways - wild type cell line (AID 743012). Also: nearly all actives have a fitted effect of over 60% in size. Also: potency is read from the fitted curve at half-maximal effect. The method in brief:
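Viability of DNA repair-proficient chicken DT40 cells was assessed by CellTiter-Glo luminescence following 40 h compound exposure at 37 C/5% CO2.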

Experiment [7] in a line: qHTS assay for identifying genotoxic compounds that show differential cytotoxicity against isogenic chicken DT40 cell lines with known DNA damage response pathways - Rev3 mutant cell line (AID 743014). Also: nearly all actives have a fitted effect of over 55% in size. Also: potency is read from the fitted curve at half-maximal effect.
The nature of experiment [8]: qHTS assay to identify small molecule antagonists of the androgen receptor (AR) signaling pathway - cell viability counter screen (AID 743033; also: nearly all actives have a fitted effect of over 45% in size).
Experiment [9] in a line: qHTS assay to identify small molecule antagonists of the androgen receptor (AR) signaling pathway using the MDA cell line - cell viability counter screen (AID 743041; also: nearly all actives have a fitted effect of over 45% in size). An outline of the steps:
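In this qHTS counter assay, fluorescence intensity after CellTiter-Fluor addition indicated viability of MDA-kb2 AR-luc cells given compounds and R1881 for 16 h at 37C.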

Experiment [10] is described as follows: qHTS assay to identify small molecule antagonists of the thyroid receptor (TR) signaling pathway - cell viability counter screen (AID 743064). Also: nearly all actives have a fitted effect of over 50% in size. Also: potency is read from the fitted curve at half-maximal effect. The method in brief:
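Counter screen for cytotoxicity: compound plus T3 (1 nM final) on GH3.TRE-Luc cells, 23.5 h at 37 °C, then fluorescence viability readout with CellTiter-Fluor.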

Experiment [11] can be described thus: qHTS assay to identify small molecule that activate the aryl hydrocarbon receptor (AhR) signaling pathway - cell viability counter screen (AID 743086). Also: nearly all actives have a fitted effect of over 45% in size. Also: potency is read from the fitted curve at half-maximal effect. An outline of the steps: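 HepG2-AhR-luc (HG2L7.5c1) cells, 4000/well, were preincubated 5 h at 37C, exposed to compound in qHTS format for 24 hr at 37C, then given CellTiter-Fluor for 30 min; viability was read as fluorescence in the reporter wells.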

Experiment [12] has as its target Nuclear receptor subfamily 1 group I member 2 (Rattus norvegicus) (UniProt Q9R1A7). The experiment can be described thus: Rat pregnane X receptor (rPXR) activation by small molecules, qHTS assay (AID 1346983). Also: nearly all actives have a fitted effect of over 20% in size. Particulars: rPXR luciferase reporter cells, One-Glo luminescence, 24 h; max activation: hits give high values. The method in brief: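 Cell-based rPXR luciferase reporter assay, 2,000 cells per well, rested 5hr at 37 C before compound addition in DMSO, then 24 hr at 37 C. One-Glo reagent was added and luminescence read after 30 min at room temperature.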

The target of experiment [13] is Nuclear receptor subfamily 1 group I member 2 (Homo sapiens) (UniProt O75469). The experiment can be described thus: CYP3A4 induction through human pregnane X receptor (PXR) by small molecules, qHTS assay (AID 1346984). Also: nearly all actives have a fitted effect of over 40% in size. The method in brief: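 Cells (DPX-2; HepG2 with PXR element plus CYP3A4-promoter luciferase) settled 5hr, then were treated 24hr at 37C. A 3hr, 3uM-final Luciferin-IPA step preceded luminescence measurement with One-Glo.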

Experiment [14] in a line: qHTS assay to test for compound auto fluorescence at 460 nm (blue) in HEK293 cells (AID 720678). An outline of the steps: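 Blue-channel (Ex/Em 405/460 nm) intensity measured in HEK293 cultures after overnight compound exposure at 37C; signal expressed relative to triamterene. Cells plated 2,000 per well in 10% dialyzed FBS medium and allowed 4-5 hr to attach.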
A short description of experiment [15]: qHTS assay to test for compound auto fluorescence at 590 nm (red) in HEK293 cells (AID 720679). The method in brief:
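Red-channel autofluorescence (Ex/Em 540/590 nm; Rose Bengal sodium reference) was measured after overnight 37C, 5% CO2 exposure of attached HEK293 cells, 2,000 per well in medium with 10% dialyzed FBS.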

The target in experiment [16] is Estrogen receptor (Homo sapiens) (UniProt P03372). The experiment can be described thus: qHTS assay to identify small molecule agonists of the estrogen receptor alpha (ER-alpha) signaling pathway (AID 743075; calls by dose curve;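 also: HEK293 GripTite cells with ER-alpha and UAS-driven beta-lactamase reporter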).
Chain of Estrogen receptor (Homo sapiens) (P03372 whole entry, looked up): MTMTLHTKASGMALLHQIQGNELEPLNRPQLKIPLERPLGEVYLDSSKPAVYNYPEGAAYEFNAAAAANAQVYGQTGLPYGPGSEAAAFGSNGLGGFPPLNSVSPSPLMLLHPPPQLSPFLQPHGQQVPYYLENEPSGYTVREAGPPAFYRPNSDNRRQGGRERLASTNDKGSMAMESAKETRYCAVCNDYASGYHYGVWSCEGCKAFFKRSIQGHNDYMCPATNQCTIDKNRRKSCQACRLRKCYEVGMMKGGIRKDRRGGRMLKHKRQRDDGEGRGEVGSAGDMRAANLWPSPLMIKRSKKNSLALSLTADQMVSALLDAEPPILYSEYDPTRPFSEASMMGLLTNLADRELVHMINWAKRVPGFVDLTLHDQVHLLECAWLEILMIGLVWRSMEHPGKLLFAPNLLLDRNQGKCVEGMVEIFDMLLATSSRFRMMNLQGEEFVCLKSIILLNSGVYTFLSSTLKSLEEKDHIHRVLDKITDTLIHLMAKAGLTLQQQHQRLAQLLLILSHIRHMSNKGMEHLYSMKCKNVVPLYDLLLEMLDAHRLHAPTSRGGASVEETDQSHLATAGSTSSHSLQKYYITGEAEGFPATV
Experiment [17] has the same target. The experiment can be described thus: qHTS assay to identify small molecule agonists of the estrogen receptor alpha (ER-alpha) signaling pathway using the BG1 cell line (AID 743079). Also: nearly all actives have a fitted effect of over 20% in size. Also: potency is read from the fitted curve at half-maximal effect.
Experiment [18] is described as follows: qHTS assay to identify small molecule antagonists of the estrogen receptor alpha (ER-alpha) signaling pathway using the BG1 cell line (AID 743080; calls by dose curve;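 also: BG1 cells stimulated with 17beta-estradiol alongside compound; series mostly up to about 70 µM; nearly all actives have a fitted effect of over 25% in size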). The method in brief:
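Luciferase inhibition measured with ONE-Glo after 30 min at RT in BG1Luc4E2 cells given test compounds and 17beta-estradiol for 21.5 h at 37 C; CellTiter-Fluor viability read in the same wells beforehand.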

In experiment [19] the target is Peroxisome proliferator-activated receptor gamma (Homo sapiens) (UniProt P37231). The experiment can be described thus: qHTS assay to identify small molecule agonists of the peroxisome proliferator-activated receptor gamma (PPARg) signaling pathway (AID 743094; active = well fitted activation curve with a large enough effect in the signal ratio in the repeat runs, not every such curve was filed as active; the % refers to the signal ratio). An outline of the steps:
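Agonism was assessed in a beta-lactamase reporter system, HEK293H cells with a stably integrated UAS-bla construct under PPARg control; the 17 h treatment at 37C preceded a 1 h room-temperature FRET substrate read.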

The target in experiment [20] is Nuclear receptor subfamily 1 group I member 2 (Homo sapiens) (UniProt O75469). The experiment can be described thus: Human pregnane X receptor (PXR) activation by small molecules, qHTS assay (AID 1346985). Also: nearly all actives have a fitted effect of over 40% in size. The method in brief:
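DPX-2 cells (HepG2 co-transfected with a PXR response element and a CYP3A4-promoter luciferase construct) were seeded at 2,000 per well, rested 5 hr at 37C, then exposed to DMSO-dissolved compounds for 24 hr. Activation was read as luciferase luminescence.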
% is scaled to controls: 0 for no effect and ±100 for the full control effect.

Chain of Peroxisome proliferator-activated receptor gamma (Homo sapiens) (P37231 whole entry, looked up): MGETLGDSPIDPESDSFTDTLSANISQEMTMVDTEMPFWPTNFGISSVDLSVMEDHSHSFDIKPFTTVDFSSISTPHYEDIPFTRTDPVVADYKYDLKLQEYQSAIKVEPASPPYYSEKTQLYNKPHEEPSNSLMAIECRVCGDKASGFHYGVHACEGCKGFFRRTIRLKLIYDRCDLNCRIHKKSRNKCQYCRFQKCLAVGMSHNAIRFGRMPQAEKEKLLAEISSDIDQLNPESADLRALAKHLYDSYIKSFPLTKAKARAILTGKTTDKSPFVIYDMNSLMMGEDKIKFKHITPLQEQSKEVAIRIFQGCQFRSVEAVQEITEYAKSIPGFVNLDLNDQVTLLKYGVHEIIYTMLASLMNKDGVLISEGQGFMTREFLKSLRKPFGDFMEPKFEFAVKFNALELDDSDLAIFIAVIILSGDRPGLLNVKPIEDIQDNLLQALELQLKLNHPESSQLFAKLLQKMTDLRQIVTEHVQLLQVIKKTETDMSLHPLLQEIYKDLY
Chain of Nuclear receptor subfamily 1 group I member 2 (Rattus norvegicus) (Q9R1A7 whole entry, looked up): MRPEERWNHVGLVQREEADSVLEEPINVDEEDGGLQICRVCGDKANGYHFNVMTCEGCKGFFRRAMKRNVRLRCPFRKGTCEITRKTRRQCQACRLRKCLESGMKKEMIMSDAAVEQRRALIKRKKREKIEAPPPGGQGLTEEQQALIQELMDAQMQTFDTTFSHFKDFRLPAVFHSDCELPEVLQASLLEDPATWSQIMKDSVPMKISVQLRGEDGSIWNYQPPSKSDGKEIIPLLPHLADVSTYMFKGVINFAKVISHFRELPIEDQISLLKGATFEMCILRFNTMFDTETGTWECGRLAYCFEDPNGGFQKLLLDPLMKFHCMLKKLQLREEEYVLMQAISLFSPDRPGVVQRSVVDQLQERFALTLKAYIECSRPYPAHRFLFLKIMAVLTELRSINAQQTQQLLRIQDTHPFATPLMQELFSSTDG

As to `Cc1nnc2n1-c1ccc(Cl)cc1C(c1ccccc1Cl)=NC2`, the Potency result in experiment [1], in experiment [2], in experiment [3], in experiment [5], in experiment [6] and in [7] was “inactive” in each case. In addition, the Potency result in [8], in [9], in experiment [10], in [11] and in experiment [13] was “inactive” throughout. In addition, in experiment [4], the molecule was classed as inactive. The max activation in [12] is 3.04%.

In the case of `N#CC(C#N)=Cc1cc(O)c(O)c(O)c1`, the Potency entry in experiment [1], in experiment [2], in experiment [14], in [3], in experiment [5] and in [8] was “inactive” throughout. For the same molecule, the Potency result in experiment [16], in experiment [17], in [18] and in experiment [19] was “inactive” throughout. Further, in [15], the outcome was inactive. Also, the Potency in experiment [6] was 21.1 µM (active); in experiment [7], 26.6 µM (active); in experiment [10] it was 26.6 µM (active); in [11], 13.3 µM (active).

Turning to `C/C=C(\CC)C(=O)NC(N)=O`, the Potency result in experiment [1], in experiment [2], in experiment [14], in experiment [3], in [5] and in [7] was “inactive” in each case. Further, the Potency result in experiment [8], in experiment [9], in experiment [10], in experiment [16], in [18] and in experiment [19] was “inactive” in each case. Further, in [4], the molecule was called inactive. Besides, in experiment [17], the Potency is 29.8 µM (active).

For `O=C1Nc2ccc(Cl)cc2C(c2ccccc2Cl)=NC1O` (centres undefined), the Potency result in experiment [1], in experiment [2], in [14], in experiment [3], in experiment [5] and in [7] was “inactive” each time. In addition, the Potency result in experiment [8], in experiment [10], in experiment [16], in experiment [17], in experiment [18] and in [11] was “inactive” throughout. The Potency result in experiment [19] and in [20] was “inactive” throughout. Also, the molecule was classed as inactive in experiment [15] and in [4]. In [12], the max activation was -2.09%.

As to `CCC1C(C)=NN=C(c2ccc(OC)c(OC)c2)c2cc(OC)c(OC)cc21` (centres undefined), the Potency entry in [1], in [2], in experiment [3], in experiment [10], in experiment [16] and in experiment [17] was “inactive” each time. Also, the Potency entry in experiment [18], in experiment [11], in experiment [19] and in experiment [13] was “inactive” each time. Moreover, the outcome in experiment [15] and in experiment [4] was inactive. Also, the max activation in [12] is -0.64%.

Turning to `CC[C@H]1[C@@H]2C[C@H]3[C@@H]4N(C)c5ccccc5[C@]45C[C@@H](C2[C@H]5O)N3[C@@H]1O` (some centres undefined), the Potency entry in experiment [1], in experiment [2], in experiment [14], in [3], in experiment [5] and in experiment [7] was “inactive” throughout. The Potency result in experiment [8], in experiment [10], in [16], in experiment [17], in [18] and in experiment [11] was “inactive” each time. The Potency result in experiment [19] was “inactive”. Moreover, the result in experiment [15] and in experiment [4] was inactive. Besides, the max activation in experiment [12] is 0.0648%.

On to `Oc1ccc2c3c1O[C@H]1[C@@H](O)C=C[C@H]4[C@H](C2)NCC[C@@]341`, for which the Potency result in [1], in [2], in experiment [7], in experiment [8] and in [11] was “inactive” throughout. For the same molecule, the result in experiment [15] and in experiment [4] was inactive.

As to `O=C1CN=C(c2ccccc2)c2cc(Cl)ccc2N1`, the Potency result in [1], in experiment [14], in experiment [3], in [5], in [8] and in experiment [9] was “inactive” throughout. In addition, the Potency result in experiment [10], in experiment [16], in [17], in experiment [18], in experiment [11] and in [19] was “inactive” throughout. For the same molecule, the outcome in experiment [15] and in [4] was inactive.
